# Reference: PubChem BioAssay AID2283105 (EPA ToxCast)
# Active and inactive are the calls of the source. How the source made its calls: active means hit-call score of the fitted dose curve at least 0.9, where 1 is the maximum; inactive means score below 0.9.
# Target: human CYP2E1, CYP2E1 (gene 1571) (UniProt P05181)
# Experiment: NVS_ADME_hCYP2E1: NovaScreen (NVS) CYP450-related Enzyme Activity (ADME) Assay for human CYP2E1
# Method: NVS_ADME_hCYP2E1 is a biochemical, single-readout assay that uses extracted gene-proteins in a cell-free assay. Measurements were taken 0.5 hour after chemical dosing in a 96-well plate.NVS_ADME_hCYP2E1 is one of one assay component(s) measured or calculated from the NVS_ADME_hCYP2E1 assay. It is designed to make measurements of enzyme activity, a form of enzyme reporter, as detected with fluorescence intensity signals by Fluorescence technology.Data from the assay component NVS_ADME_hCYP2E1 was analyzed into 1 assay endpoint. This assay endpoint, NVS_ADME_hCYP2E1, was analyzed in the positive analysis fitting direction relative to Acetonitrile as the negative control and baseline of activity. Using a type of enzyme reporter, loss-of-signal activity can be used to understand changes in the enzymatic activity as they relate to the gene CYP2E1. Furthermore, this assay endpoint can be referred to as a primary readout, because this assay has produced multiple assay endpoints where this one serves a enzymatic activity function. To generalize the intended target to other relatable targets, this assay endpoint is annotated to the cyp intended target family, where the subfamily is xenobiotic metabolism. […]
# Sequence of human CYP2E1, CYP2E1 (gene 1571) (P05181 whole entry, looked up): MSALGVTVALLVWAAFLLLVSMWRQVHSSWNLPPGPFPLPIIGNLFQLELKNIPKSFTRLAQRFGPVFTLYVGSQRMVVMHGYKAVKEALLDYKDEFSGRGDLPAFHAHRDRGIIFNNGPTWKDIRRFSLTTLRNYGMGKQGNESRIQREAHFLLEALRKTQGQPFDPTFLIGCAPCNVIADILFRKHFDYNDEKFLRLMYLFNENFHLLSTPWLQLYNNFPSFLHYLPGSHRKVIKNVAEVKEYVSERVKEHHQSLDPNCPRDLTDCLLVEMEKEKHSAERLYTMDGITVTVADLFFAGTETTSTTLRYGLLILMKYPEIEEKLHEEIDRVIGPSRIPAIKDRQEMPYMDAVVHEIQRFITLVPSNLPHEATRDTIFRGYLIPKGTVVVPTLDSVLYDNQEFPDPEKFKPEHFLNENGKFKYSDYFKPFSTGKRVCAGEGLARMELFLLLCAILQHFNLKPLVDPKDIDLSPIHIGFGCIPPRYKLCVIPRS
compound,measurement,value
N#CSCSc1nc2ccccc2s1,AC50,5.32 µM (active)
